# Measurements: PubChem BioAssay AID1159580 (chemical genetic matrix, 2015)
# Out of some 5,500 compounds screened, about 2,000 (36%) were called active. About 18% were inconclusive and are not listed. The list shows a part of the results. A number with no mark means an inactive call. Rule as the data show it: active = normalized growth mostly below about 0.91 (no sharp cut-off); inconclusive = no clear call, values can overlap the other calls; inactive = mostly above about 0.92.
# Assay: chemical genetic growth profiling, strain panel (AID 1159580);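 also: tested at 20 µM; growth read once vehicle control cultures reached saturation at 30 °C; 1 = growth at the plate median or of vehicle wells; lower values mean less growth of the strain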
# Conditions: S. cerevisiae deletion strains, growth OD
structure (smiles),measurement,setting,value
CC1CCc2c(sc3ncnc(Sc4ccccc4)c23)C1 (stereo unspecified),normalized growth,"locus YAR019C, strain CDC15, active compounds read low",0.992
same,normalized growth,"locus YBL105C, strain PKC1, active compounds read low",0.972
same,normalized growth,"locus YBR135W, strain CKS1, active compounds read low",0.979
same,normalized growth,"locus YBR136W, strain MEC1, active compounds read low",0.978
same,normalized growth,"locus YBR160W, strain CDC28, active compounds read low",0.983
same,normalized growth,"locus YDL017W, strain CDC7, active compounds read low",0.981
same,normalized growth,"locus YDL028C, strain MPS1, active compounds read low",0.978
same,normalized growth,"locus YDL101C, strain DUN1, active compounds read low",0.978
same,normalized growth,"locus YDL108W, strain KIN28, active compounds read low",0.976
same,normalized growth,"locus YDL132W, strain cdc53, active compounds read low",0.977
same,normalized growth,"locus YDL214C, strain PRR2, active compounds read low",0.945
same,normalized growth,"locus YDR052C, strain DBF4, active compounds read low",0.98
same,normalized growth,"locus YDR054C, strain cdc34, active compounds read low",0.981
same,normalized growth,"locus YDR226W, strain ADK1, active compounds read low",0.979
same,normalized growth,"locus YDR477W, strain SNF1, active compounds read low",0.952
same,normalized growth,"locus YER123W, strain YCK3, active compounds read low",0.926
same,normalized growth,"locus YER133W, strain GLC7, active compounds read low",0.956
same,normalized growth,"locus YFL009W, strain cdc4, active compounds read low",0.983
same,normalized growth,"locus YFL029C, strain CAK1, active compounds read low",0.987
same,normalized growth,"locus YFR003C, strain YPI1, active compounds read low",0.977
same,normalized growth,"locus YFR019W, strain FAB1, active compounds read low",0.966
same,normalized growth,"locus YFR028C, strain CDC14, active compounds read low",0.975
same,normalized growth,"locus YGR040W, strain KSS1, active compounds read low",0.937
same,normalized growth,"locus YGR052W, strain FMP48, active compounds read low",1
same,normalized growth,"locus YGR092W, strain DBF2, active compounds read low",0.991
same,normalized growth,"locus YHR030C, strain SLT2, active compounds read low",1.19 [resistant] (active)
same,normalized growth,"locus YHR079C, strain IRE1, active compounds read low",1.11
same,normalized growth,"locus YHR082C, strain KSP1, active compounds read low",1.06
same,normalized growth,"locus YHR205W, strain SCH9, active compounds read low",0.992
same,normalized growth,"locus YIL147C, strain SLN1, active compounds read low",0.977
same,normalized growth,"locus YJL095W, strain BCK1, active compounds read low",0.996
same,normalized growth,"locus YJL128C, strain PBS2, active compounds read low",0.94
same,normalized growth,"locus YJL157C, strain FAR1, active compounds read low",0.962
same,normalized growth,"locus YJR016C, strain ILV3, active compounds read low",0.984
same,normalized growth,"locus YJR066W, strain TOR1 (second series), active compounds read low",0.948
same,normalized growth,"locus YJR066W, strain TOR1, active compounds read low",1.09
same,normalized growth,"locus YKL048C, strain ELM1, active compounds read low",0.966
same,normalized growth,"locus YKL067W, strain YNK1, active compounds read low",0.948
same,normalized growth,"locus YKL101W, strain HSL1, active compounds read low",0.931
same,normalized growth,"locus YKL193C, strain SDS22, active compounds read low",0.983
same,normalized growth,"locus YKL203C, strain TOR2, active compounds read low",1.04
same,normalized growth,"locus YLR113W, strain HOG1, active compounds read low",0.886
same,normalized growth,"locus YLR133W, strain CKI1, active compounds read low",0.946
same,normalized growth,"locus YLR403W, strain SFP1, active compounds read low",0.968
same,normalized growth,"locus YML070W, strain DAK1, active compounds read low",0.936
same,normalized growth,"locus YMR001C, strain CDC5, active compounds read low",0.984
same,normalized growth,"locus YMR205C, strain PFK2 (second series), active compounds read low",0.95
same,normalized growth,"locus YMR277W, strain FCP1, active compounds read low",0.98
same,normalized growth,"locus YNL006W, strain LST8, active compounds read low",0.99
same,normalized growth,"locus YNL020C, strain ARK1, active compounds read low",0.943
same,normalized growth,"locus YNL161W, strain CBK1, active compounds read low",0.98
same,normalized growth,"locus YNL183C, strain NPR1, active compounds read low",1.03
same,normalized growth,"locus YNL207W, strain RIO2, active compounds read low",0.976
same,normalized growth,"locus YNL222W, strain SSU72, active compounds read low",0.989
same,normalized growth,"locus YNL307C, strain MCK1 (second series), active compounds read low",0.969
same,normalized growth,"locus YOL078W, strain AVO1, active compounds read low",0.976
same,normalized growth,"locus YOL136C, strain PFK27, active compounds read low",0.913
same,normalized growth,"locus YOR061W, strain CKA2, active compounds read low",0.935
same,normalized growth,"locus YOR119C, strain RIO1, active compounds read low",1.02
same,normalized growth,"locus YOR231W, strain MKK1, active compounds read low",0.925
same,normalized growth,"locus YOR329C, strain SCD5, active compounds read low",0.983
same,normalized growth,"locus YPL031C, strain PHO85, active compounds read low",0.945
same,normalized growth,"locus YPL153C, strain RAD53, active compounds read low",0.941
same,normalized growth,"locus YPL204W, strain HRR25, active compounds read low",0.92
same,normalized growth,"locus YPL209C, strain IPL1, active compounds read low",0.982
same,normalized growth,"locus YPL256C, strain CLN2, active compounds read low",1.02
same,normalized growth,"locus YPR025C, strain CCL1, active compounds read low",0.982
same,normalized growth,"locus YPR106W, strain ISR1, active compounds read low",0.984
same,normalized growth,"locus YPR111W, strain DBF20, active compounds read low",0.96
same,normalized growth,"strain NNK1, active compounds read low",0.981
same,normalized growth,"strain TSCII, active compounds read low",0.979
